In PubChem BioAssay (NCATS):
Several values for one entry are separate records, joined by “and”; a condition that tells them apart may be missing. Equal values may be shown once. Records with an inconclusive call do not appear. Entries that show only a call come without a potency. A number with no mark means an inactive call. Activity calls are given as the source filed them. Calls come from the whole dose curve; as a rule, active = well fitted inhibition curve with a large enough effect; inconclusive = small, poorly fitted or top-dose-only effect; inactive = flat fitted curve, though single readings scatter.

Legend:
[1] = tested on: KB-3-1; test: Cytotoxic Profiling of Annotated Libraries Using Quantitative High-Throughput Screening (AID 1296008); settings: Five cell lines viability, CellTiter-Glo ATP luminescence, 48-72 h; max response: active compounds read low; note: potency is the fitted concentration of half-maximal effect
Procedure, shortened: (§1)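 Cytotoxicity was measured as CellTiter-Glo ATP luminescence, read after 10 min at room temperature. Compound treatment of the cells lasted 48 or 72 hr at 37 degrees Celsius in a qHTS format.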

[2] = tested on: NIH3T3; test: as above; settings: Five cell lines viability, CellTiter-Glo ATP luminescence, 48-72 h; max response: active compounds read low
Procedure, shortened: as §1

[3] = tested on: CRL-7250; test: qHTS assay to identify novel small-molecules to repurpose for Merkel cell carcinoma treatment (AID 1296009); settings: MCC and control cell lines, CellTiter-Glo viability, 72 h; at 44.8 µM (top of the series) unless noted
Procedure, shortened: (§2)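 72 hr, 37 degree celsius; NPC 8-pt / MIPE 11-pt dose response; compound pinned in DMSO; CellTiter-Glo, 10 min RT, luminescence; normalized to no-cell and DMSO controls.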

[4] = tested on: MCC-13; test: as above; settings: MCC and control cell lines, CellTiter-Glo viability, 72 h; series mostly up to 46 µM
Procedure, shortened: as §2

[5] = tested on: MCC-26; test: as above; settings: MCC and control cell lines, CellTiter-Glo viability, 72 h; series mostly up to 46 µM
Procedure, shortened: as §2

[6] = tested on: MKL-1; test: as above; settings: MCC and control cell lines, CellTiter-Glo viability, 72 h; series mostly up to 46 µM
Procedure, shortened: as §2

[7] = tested on: MKL-2; test: as above; settings: MCC and control cell lines, CellTiter-Glo viability, 72 h; series mostly up to 46 µM
Procedure, shortened: as §2

[8] = tested on: NIH3T3; test: as above; settings: MCC and control cell lines, CellTiter-Glo viability, 72 h; at 44.8 µM (top of the series) unless noted
Procedure, shortened: as §2

[9] = tested on: HACAT; test: as above; settings: MCC and control cell lines, CellTiter-Glo viability, 72 h; at 44.8 µM (top of the series) unless noted
Procedure, shortened: as §2

[10] = tested on: HEK293T; test: as above; settings: MCC and control cell lines, CellTiter-Glo viability, 72 h; at 44.8 µM (top of the series)
Procedure, shortened: as §2
Note: nearly all actives have a fitted effect of over 60% in size.

SMILES | max response [1] | outcome [2] | outcome [3] | Potency [4] | Potency [5] | Potency [6] | Potency [7] | outcome [8] | outcome [9] | max response [2] | outcome [10] | outcome [1] | Potency [2]
CC(C)(C)OC(=O)c1ncn2c1[C@@H]1CCCN1C(=O)c1c(Br)cccc1-2 | -1.12% | inactive | inactive | inactive | inactive | inactive | inactive | inactive |  |  |  |  | 
NC(=O)OCCCc1ccccc1 | -19.1% | inactive | inactive | inactive | inactive | inactive | inactive | inactive | inactive |  |  |  | 
CCC1(c2ccccc2)CCC(=O)NC1=O (configuration not stated) | -6.95% |  | inactive | inactive | inactive | inactive | inactive |  |  | 4.7% |  |  | 
C=CCOC(Cn1ccnc1)c1ccc(Cl)cc1Cl (configuration not stated) | 2.22% |  |  | inactive | inactive | inactive |  |  | inactive | -13% |  |  | 
C[C@H](N)[C@H](O)c1ccc(O)c(O)c1 | -14.6% |  |  | inactive | inactive | inactive |  |  | inactive | -48.1% |  |  | 
O=c1n(Cl)c(=O)n(Cl)c(=O)n1Cl | 7.13% |  | inactive | inactive | inactive | inactive | inactive |  | inactive | 2.85% |  |  | 
CCOP(=S)(OCC)O/N=C(\C#N)c1ccccc1 | -0.0569% | inactive |  | inactive | inactive | inactive | inactive | inactive | inactive |  | inactive |  | 
O=C(O)c1nn(Cc2ccc(Cl)cc2Cl)c2ccccc12 | 4.9% and -9.13% | inactive |  | inactive | inactive | inactive | inactive | inactive | inactive | -6.41% | inactive |  | 
CCN(CC)C(C)C(=O)c1ccccc1 (configuration not stated) | -1.49% |  |  | inactive | inactive | inactive | inactive |  | inactive | -1.81% |  |  | 
CN1C(=O)CN=C(c2ccccc2)c2cc([N+](=O)[O-])ccc21 | 9.64% | inactive | inactive | inactive | inactive | inactive | inactive | inactive | inactive |  |  |  | 
CC(C)C(Br)C(=O)NC(N)=O (configuration not stated) | -15.8% |  | inactive | inactive | inactive | inactive | inactive |  |  | -7.2% |  |  | 
C[C@@H]1CN(C2CCC(C#N)(c3ccc(F)cc3)CC2)CC[C@]1(C(=O)O)c1ccccc1 (some centres not stated) | -4.01% | inactive | inactive | inactive | inactive | inactive | inactive | inactive |  |  |  |  | 
NCc1cccnc1 | -3.91% |  |  | inactive | inactive | inactive | inactive |  | inactive | 3.43% |  |  | 
CCC(=O)O[C@H]1CC[C@H]2[C@@H]3CCC4=CC(=O)CC[C@]4(C)[C@H]3CC[C@]12C | -26.4% |  |  | inactive | inactive | inactive | inactive |  | inactive | 0.89% |  |  | 
CN(C)CCc1c[nH]c2cccc(O)c12 | -8.17% |  | inactive [at 92 µM] | inactive | inactive | inactive | inactive |  | inactive [at 92 µM] | 2.31% |  |  | 
O=C(NC(=O)c1c(F)cccc1F)Nc1cc(Cl)c(OC(F)(F)C(F)C(F)(F)F)cc1Cl (configuration not stated) | 8.21% |  | inactive | inactive | inactive | inactive |  |  | inactive | -16.1% |  |  | 
ClC1=C(Cl)C2(Cl)C(CBr)CC1(Cl)C2(Cl)Cl (configuration not stated) | -4.74% |  |  | inactive | inactive | inactive | inactive |  | inactive | -4.41% | inactive |  | 
CCC(OC(C)=O)C(CC(C)NC)(c1ccccc1)c1ccccc1 (configuration not stated) | -22.1% |  |  |  |  |  |  |  |  |  |  |  | 
C[C@]12CC[C@H]3[C@@H](CC=C4C[C@@H](O)CC[C@@]43C)[C@@H]1CC[C@@H]2O | -11.4% |  |  | inactive | inactive | inactive | inactive |  | inactive | 4.53% |  |  | 
COc1ccc2c(C(=O)c3ccc(Cl)cc3)c(C)n(CC(=O)O)c2c1 |  |  |  |  |  |  |  |  |  | -34.1% |  | inactive | 
CC(C)[N+](C)(CCC(C(N)=O)(c1ccccc1)c1ccccc1)C(C)C | 11.9% | inactive |  | inactive | inactive |  |  | inactive | inactive |  |  |  | 
Cc1ccc(N=CN(C)C=Nc2ccc(C)cc2C)c(C)c1 | 1.07% | inactive |  | inactive | inactive | inactive | inactive | inactive |  |  | inactive |  | 
COc1cc(C[C@@H](C)N)c(OC)cc1Br | -0.0524% |  |  | inactive | inactive | inactive | inactive |  |  | -1.11% |  |  | 
O=C(N[C@@H]1N=C(c2ccccc2F)c2cccc3c2N(CC3)C1=O)c1cc2ccccc2[nH]1 | -13.9% |  |  | inactive | inactive | inactive | inactive |  |  |  |  |  | 4.32 µM (active)
